The values that follow come from ChEMBL document CHEMBL3433997, “St. Jude Leishmania screening dataset” (2016).

Structures are written as SMILES.

The target in this assay is Glucose transporter (Leishmania mexicana) (UniProt O61059). As to the kind of experiment: ST_JUDE_LEISH: Cytotoxicity at 2uM final concentration against transgenic Leishmania Mexicana promastigotes LmGT2 that are glucose transport deficient and complemented with the L. Mexicana glucose transporter 2. Activity is measured by DNA content using SYBR green in vitro. The assay is classed as functional.
The term inhibition denotes the change of the read-out against control, counted positive when it falls. Consider `O=C1C(c2ccccc2)=C(Nc2ccc([N+](=O)[O-])cc2)c2ccccc21`, for which the inhibition is 2.14%. For `Cc1ccc(NC(=O)NC2CCN(c3ccnc4cc(Cl)ccc34)C2)cc1` (stereo unspecified), the inhibition was determined as 2.34%. With `Cn1nccc1C(=O)NCCNCc1ccc(-c2cccc(-c3nc4cc(C(F)(F)F)ccc4[nH]3)c2)cc1`, the inhibition is 2.51%. With `CCC(C)Oc1ccc2nc(N)nc(N)c2c1Cl` (stereo unspecified), the inhibition was found to be 30%. The value for `CCOc1ccc2c(=NN=Cc3ccc(F)cc3)cc(C)[nH]c2c1` was 1.49%. On to `Nc1ncnc2occ(-c3ccc(NC(=O)Nc4cc(C(F)(F)F)ccc4F)cc3)c12`, for which the inhibition is -2.03%.

For `CCCCNC(=O)C1CCCN(C(=O)c2ccc(O)c(-c3ccc(Cl)c(Cl)c3)c2)C1` (stereo unspecified), the inhibition stood at 0.69%. `N#Cc1cccc(COC(=O)C2=C(COc3ccccc3Cl)NC(=O)NC2c2c[nH]c3cnccc23)c1` (stereo unspecified): the inhibition is 6.83%. Under `CCOc1ccc2nc3cc([N+](=O)[O-])ccc3c(N)c2c1` stands 2.01%; under `CCc1cc2c(cc1OCCN(C)C)N(C(=O)Nc1ccc(-c3ccncc3)c(Cl)c1)CC2`, 3.08%; under `Cc1cc(N2CCC(NS(=O)(=O)c3ccc(F)cc3)CC2)nc(Nc2cccc(C#N)c2)n1`, 41%. Take `Cc1cccc2nc(-c3ccc(-c4cccc(NC(=O)NCc5ccccc5)c4)cc3)[nH]c12`: the inhibition was 1.98%.

In the case of `CS(=O)(=O)c1ccc2[nH]c(-c3cc(-c4ccc(OCCN5CCOCC5)cc4)cnc3N)nc2c1`, the inhibition came out at 4.16%. Under `Cc1cc(NC2CCN(Cc3ccccc3)CC2)nc(NCCCCc2ccccc2)n1` stands 4.87%; under `CCCC1N=C(N)N=C(N)N1c1cccc([N+](=O)[O-])c1` (stereo unspecified), 0.75%. For the molecule `Fc1ccc(C=NN=c2cc[nH]c3ccc(C(F)(F)F)cc23)cc1`, the inhibition was found to be 5.46%.
